# From PubChem BioAssay
# SARS PLP yeast = qHTS of Yeast-based Assay for SARS-CoV PLP; 330,000 compounds, 0.19% hits; Potency, µM (series often up to 32.9 µM), for the others: at the top dose activity, positive = growth rescue, actives largely listed as activators; AID 485353, 2010; S. cerevisiae expressing SARS-CoV PLpro, growth rescue; calls by dose curve; further: potency means the concentration at half of the fitted maximal effect; 0% is about no effect; nearly all actives have a fitted effect of over 55% in size
# Cycloheximide cs = Cycloheximide Counterscreen for Small Molecule Inhibitors of Shiga Toxin; cell reporter, cycloheximide protein synthesis inhibition counterscreen; max response, %; 300,000 compounds, 12% hits; AID 2314, 2010; in the data active means max response mostly above about 13%, no sharp cut-off; inactive means mostly below about 14%; further: read at 38.3 µM for the half of the compounds with a filed dose; 0% is about no effect
# Pf growth 96h = Primary qHTS for delayed death inhibitors of the malarial parasite plastid, 96 hour incubation | 320,000 compounds, 6.9% hits | Potency, µM (top dose mostly 28.7 µM), without a hit: at the top dose activity change, negative = inhibition, actives largely listed as inhibitors | P. falciparum luciferase reporter growth, 96 h; further: potency means the concentration at half of the fitted maximal effect; on the % scale 0 is the no-effect control and ±100 the full control effect
#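 Erythrocytes infected with luciferase-expressing P. falciparum were dispensed at 2% hematocrit and 0.05% parasitemia (final), then incubated with compounds 96 hours at 37 C in 5% CO2. Luminescence after detection reagent addition reported growth.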
# Shiga toxin inh = A qHTS for Small Molecule Inhibitors of Shiga Toxin. Vero cells, Shiga toxin protein synthesis inhibition reporter. inhibition, % at 38.7 µM. 290,000 compounds, 9.2% hits; in the data active means inhibition mostly above about 28%, no sharp cut-off; inactive means mostly below about 43%; further: 0% is about no effect
# Pf growth 48h = Primary qHTS for delayed death inhibitors of the malarial parasite plastid, 48 hour incubation. P. falciparum luciferase growth in erythrocytes, 48 h. Potency, µM (series often up to 28.7 µM), without a hit: at the highest dose activity change, negative = inhibition, most hits filed as inhibitors. 310,000 compounds, 5.9% hits; further: potency means the concentration at half of the fitted maximal effect; on the % scale 0 is the no-effect control and ±100 the full control effect
#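 Parasite viability was followed by luminescence of a genomically integrated firefly luciferase. Cultures held 0.1% parasitemia at 2% hematocrit (final), incubated under 5% CO2 at 37 C.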
# AMA1-RON2 inh = qHTS for Inhibitors of AMA1-RON; Towards Development of Antimalarial Drug Lead: Primary Screen. AlphaScreen AMA1-biotinylated RON2 peptide binding. Potency, µM (top dose mostly 58.2 µM), without a hit: top-dose activity change, negative = inhibition, actives largely listed as inhibitors. 360,000 compounds, 0.2% hits. AID 720542, 2013;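 further: potency means the concentration at half of the fitted maximal effect; 0% = vehicle wells and -100% = peptide control; nearly all actives have a fitted effect of over 45% in size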
#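 AMA1 (3D7) with his tag at 25 nM final met compounds first, then biotinylated RON2 peptide at 25 nM; detection used donor plus acceptor beads, 10 µg/mL apiece, read by AlphaScreen after 30 min at room temperature.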
# Active calls of the source: *; ? = inconclusive; . = no result shown; + = active, no number; ! = not confirmed by another sample; [ ] = remark or other dose. Most compounds without a hit are left out; they make up all but 19% or so of the library. Unless noted, the call rests on the fitted dose curve; in most records, active means well fitted curve in the direction sought with a large enough effect; inconclusive means small, poorly fitted or top-dose-only effect, or another doubt; inactive means no such curve, though single readings can be large; an effect the other way counts as inactive or inconclusive.
SMILES,SARS PLP yeast,Cycloheximide cs,Pf growth 96h,Shiga toxin inh,Pf growth 48h,AMA1-RON2 inh
CNc1cnc(-c2cccc(C(=O)N3CCOCC3)c2)cn1,.,.,.,.,.,16.0%
COc1ccc(C(OCCN2CCC[C@H](C(=O)O)C2)(c2ccc(OC)cc2)c2ccc(OC)cc2)cc1,.,-6.1,.,2.8,.,.
Cc1ccc(NC(=O)c2ncn(CCCN(C)CCc3ccccn3)n2)cc1C,.,.,.,.,.,12.6%
CC1=NN(C(=O)c2ccc(C)cc2)C(O)(C(F)(F)OC(F)(F)F)C1 (stereo not drawn),-5.0%,31.2*,?,71.8*,?,92.9%
O=C(/C=C/c1cccc(O)c1)c1cccnc1,1.6%,11.2,-17.5%,18.5,5.5%,7.5%
CN(C(=O)c1cccnc1)c1nnc(-c2cnccn2)s1,-0.1%,26.8*,?,45.1,-5.2%,-7.0%
C/C(=N\N1CCN(Cc2ccccc2Cl)CC1)c1ccc([N+](=O)[O-])cc1,-2.1%,1.0,21.0%,-8.1,-3.9%,-25.8%
COc1ccc(-c2c(C)nc3c(-c4ccc(F)cc4)cnn3c2N)cc1,-0.5%,66.0*,58.1%,52.7*,290.3%,13.3%
COc1ccc(NC(=O)CSc2nc3ncccc3[nH]2)cc1OC,-16.9%,-2.0,.,27.8,21.4%,20.0%
CC1CCC(C(C)C)C(OC(=O)Cn2c(-c3ccccc3)[n+](C)c3ccccc32)C1 (stereo not drawn),-10.8%,-7.0,245.2%,-1.4,0.465µM*,5.7%
CC(=O)C(Sc1ncnc2sc3c(c12)CCCC3)C(C)=O,-0.1%,-1.9,-0.9%,-5.3,8.9%,84.1%
CC1(c2nnnn2-c2ccc3c(c2)OCCO3)CCC(=O)N1CC1CCCCC1 (stereo not drawn),.,.,.,.,.,-5.8%
O=C(Nc1ccc(N2CCCCC2)cc1)c1ccc(F)cc1,3.7%,52.0*,-18.7%,76.6*,-7.5%,-12.4%
Cc1ccnc(NC(=O)/C=C/c2ccccc2Cl)c1,-18.4%,58.6*,96.6%,+,122.4%,-0.5%
C#CCOCCOCCOCCNc1nc(N2CCOCC2)nc(N2CCN(C(=O)CCCCCCCCCCNC(=O)[C@H](CO)n3cc(CCCCCN)nn3)CC2)n1,-26.4%,.,0.828µM*,.,0.329µM*,-1.8%
Cc1ccc(S(=O)(=O)CCC(=O)Nc2ccc(F)cc2)cc1,15.0%,-4.6,8.5%[5.75 µM],-2.6,?,-2.0%
O=C(c1cccc(F)c1)N1CCN(S(=O)(=O)Cc2ccccc2)CC1,1.5%,1.4,0.0%,-2.4,2.94µM*,-7.0%
Cc1ccc(S(=O)(=O)NCc2ccc(C(=O)NCCCN3CCC(Cc4ccccc4)CC3)cc2)cc1,0.5%,-3.4,?,-5.1,?,0.8%
CN(C(=O)C=Cc1ccccc1)c1ccccc1,.,.,.,.,.,-6.2%
CC(=O)c1c(C)[nH]c(C(=O)CN2CCN(S(=O)(=O)c3ccc(C(C)C)cc3)CC2)c1C,-5.1%,.,11.7µM*,.,11.7µM*,-8.8%
CN(C)S(=O)(=O)c1cccc(-c2nnc(-c3ccccc3)o2)c1,3.3%,44.1*,?,73.4*,.,2.4%
Oc1c(Cl)cc(Cl)c2cccnc12,-21.9%,-0.9,4.26µM*!,-1.3,8.49µM*,-53.5%
OC(c1ccc(F)cc1)c1nc(-c2cnc3ccccc3c2)cs1 (stereo not drawn),.,.,.,.,.,-2.4%
CC(=O)Nc1ccc(CN2CCN(C3CCCC3)C(CCO)C2)cc1 (stereo not drawn),1.1%,-0.7,8.28µM*,18.5,58.6%,0.0%
CC(=O)OCC(NC(=O)C(CCCCNC(=O)OCc1ccccc1)NC(=O)OC(C)(C)C)C1OC(n2cc(C)c(=O)[nH]c2=O)C(OC(C)=O)C1OC(C)=O (stereo not drawn),.,-2.4,.,-7.3,.,.
SMILES,SARS PLP yeast,Cycloheximide cs,Pf growth 96h,Shiga toxin inh,Pf growth 48h,AMA1-RON2 inh
O=C(Cn1cc[n+](CC(=O)c2ccccc2)c1)c1ccccc1,2.7%,-0.4,?,-1.3,1.04µM*,10.5%
CNC(=O)Oc1ccc(-c2cn3cc(C)ccc3n2)cc1,-27.1%,-1.9,?,5.6,-81.3%,8.6%
O=C(N/N=C/C(Cl)=C\c1ccccc1)c1ccco1,-4.0%,48.4*,3.7µM*,112.6*,1.85µM*,11.8%
O=C(O)CC1(CC(=O)NCc2cc(F)cc3c2OCOC3)CCCCC1,0.1%,0.2,?,15.1,-15.3%,-8.0%
CC1Cc2ccccc2N1Cc1ccc([N+](=O)[O-])cc1 (stereo not drawn),-8.4%,-5.6,?,-10.2,?,11.2µM*
Cc1ccc(S(=O)(=O)Oc2ccccc2C=C2C(=O)N(C)C(=O)N(C)C2=O)cc1,-10.4%,12.1,11.7µM*,38.1,-12.9%,-10.9%
CSc1c(CC(=O)Nc2ccc(F)cc2)n(Cc2ccccc2)c2ccccc12,20.4%,-4.8,13.1µM*,-7.4,7.38µM*,-10.6%
Cc1ccc2nc(C)cc(C(=O)OCC(=O)Nc3cccnc3Cl)c2c1,-3.4%,-5.0,2.5%,1.4,?,-6.1%
O=C(Nc1nnc(-c2ccccc2F)s1)Nc1ccccc1F,-0.7%,12.5,?,19.7,111.9%,12.5%
COc1ccccc1C(=O)NCCSCc1ccccc1Cl,-13.1%,8.1,2.94µM*,32.1,7.38µM*,-19.3%
O=C(/C=C/c1cccc(O)c1)c1ccc(N2CCOCC2)cc1,-0.8%,38.2*,?,102.0*,122.0%,-0.4%
CC/C(=N/NC(=O)c1ccc2c(c1)OCO2)c1ccccc1O,.,.,.,.,.,29.7%
O=C(Nc1nccs1)c1ccc2ccccc2n1,-2.2%,45.1*,92.4%,120.2*,156.9%,39.2%
Cc1ccc(NC(=O)n2ccc(-c3ccc(-n4ccnc4)cc3)n2)cc1,-3.5%,40.0*,136.2%,85.0*,161.0%,13.9%
CN(C)CCCNc1ncnc2sc(-c3ccccc3)cc12,-1.4%,-3.0,?,-11.2,?,?
Cc1cccnc1NC(=O)Nc1cccc2ccccc12,-4.5%,13.1,-79.8%,-2.0,.,-0.4%
CCN(C(=O)CSc1nc2cc(Cl)ccc2c(=O)n1Cc1ccco1)C1CCS(=O)(=O)C1 (stereo not drawn),-0.6%,0.9,-27.7%,1.9,?,4.2%
Cc1nc(NC(=O)c2cc3ccccc3o2)sc1C,-10.5%,37.3*,?,45.5,87.4%,-7.3%
Cc1noc(C)c1-c1ccc(C(=O)NCCC(F)(F)F)c2occc12,.,.,.,.,.,4.6%
Cc1cccc(N/N=C/c2c(O)[nH]c(=S)[nH]c2=O)c1,.,.,.,.,.,69.1%
